According to PubChem BioAssay (NCATS):
Records with an inconclusive call do not appear. A call without a number means that no potency is given here. Values without a mark were called inactive. Active and inactive are the calls of the source. Calls come from the whole dose curve; as a rule, active = well fitted curve in the direction sought with a large enough effect; inconclusive = small, poorly fitted or top-dose-only effect, or another doubt; inactive = no such curve, though single readings can be large; an effect the other way counts as inactive or inconclusive.

Key:
[1] = molecular target: Aldehyde dehydrogenase, mitochondrial (Homo sapiens) (UniProt P05091); assay: qHTS for Inhibitors of the Aldehyde Dehydrogenase Family (ALDH2) Primary screen (AID 2061308); note: nearly all actives have a fitted effect of over 55% in size
[2] = molecular target: Retinaldehyde dehydrogenase 3 (Homo sapiens) (UniProt P47895); assay: qHTS for Inhibitors of the Aldehyde Dehydrogenase Family (ALDH1A3) Primary screen (AID 2061315)

| Compound | Potency [1] | Potency [2] | activity change, negative = inhibition [1] | activity change, negative = inhibition [2] |
| --- | --- | --- | --- | --- |
| CC(C)COc1ccc(-c2csc(N3CCC(C(N)=O)CC3)n2)cc1 | inactive | inactive |  |  |
| COc1ccc(C2=Nn3c(nnc3-c3ccccc3O)SC2)cc1OC | inactive | inactive |  |  |
| CNc1oc(-c2cccc(Cl)c2Cl)nc1C#N | inactive | inactive |  |  |
| Nc1ccc(S(=O)(=O)N2CCN(S(=O)(=O)c3ccc4c(c3)OCCO4)CC2)cc1 | inactive | inactive |  |  |
| Cc1ccc(S(=O)(=O)Nc2cnccc2C(=O)Nc2nc(-c3ccc(C)c(C)c3)cs2)cc1 | inactive | inactive |  |  |
| Cc1ccc(OCCn2c(CCNC(=O)Cc3cccc(F)c3)nc3ccccc32)cc1 | inactive | inactive |  |  |
| O=S(=O)(Nc1cccc2cccnc12)c1ccccc1 | inactive | inactive |  |  |
| COc1ccc(N2C[C@]34C=C[C@H](O3)C(C(=O)O)C4C2=O)cc1OC (stereo partly specified) | inactive | inactive |  |  |
| O=C(Nc1ccc2ccccc2c1)Nc1nnc(-c2ccc(F)cc2)s1 | inactive | inactive |  |  |
| O=S(=O)(Nc1nccs1)c1ccc(NCc2ccccc2)cc1 | inactive | inactive |  |  |
| Cc1ccccc1-c1nc(NCc2cccs2)c2ccccc2n1 | inactive | inactive |  |  |
| CC(C)c1ccccc1-c1ncc(F)c(NCc2ccc(-n3ccnn3)cc2)n1 | inactive | inactive |  |  |
| COc1ccc(C2=Nn3c(nnc3-c3ccc(OC)cc3OC)SC2)c(OC)c1 | inactive | inactive |  |  |
| Cc1ccc(S(=O)(=O)Nc2cccnc2C(=O)Nc2nc(-c3ccccc3)cs2)cc1 | inactive | inactive |  |  |
| Cc1cc2c(s1)c1cnn(Cc3ccc(Cl)c(F)c3)c(=O)c1n2C | inactive | inactive |  |  |
| CCOC(=O)c1[nH]c2c(c1C)C(=O)CCC2 | inactive | inactive |  |  |
| O=C(Nc1nnc(-c2ccco2)o1)c1ccncc1 | inactive | inactive |  |  |
| COc1cc(NC(=O)C(OC(=O)CNC(=O)c2ccccc2)c2ccccc2)c(OC)cc1Cl (stereo unspecified) | inactive | inactive |  |  |
| C[C@@H]1O[C@@H](O[C@H]2[C@H](OC(=O)[C@]34CCC(C)(C)C[C@H]3C3=CCC5[C@@]6(C)C[C@H](O)[C@H](O[C@@H]7O[C@H](CO)[C@@H](O[C@@H]8O[C@H](CO)[C@@H](O)[C@H](O)[C@H]8O)[C@H](O)[C@H]7O)[C@@](C)(CO)C6[C@H](O)C[C@@]5(C)[C@]3(C)C[C@H]4O)OC[C@H](O)[C@@H]2O)[C@H](O)[C@H](O)[C@H]1O[C@@H]1OC[C@@H](O)[C@H](O[C@@H]2OC[C@](O)(CO)[C@H]2O)[C@H]1O (stereo partly specified) |  |  | -1.66% [at 11.2 µM] | -12.4% [at 11.2 µM] |
| Cc1ccnc(NC(=O)N2CCN(c3cccc(C(F)(F)F)c3)CC2)c1 | inactive | inactive |  |  |
| C=C1C(=O)OC2/C=C(\C)CC/C=C(\C(=O)O)CC/C=C(\C)CCC12 (stereo unspecified) | inactive | inactive |  |  |
| O=S(=O)(c1cccc(C(F)(F)F)c1)N1CCN(S(=O)(=O)c2ccc3c(c2)OCCO3)CC1 | inactive | inactive |  |  |
| Cc1cc(N[S+](=O)([O-])c2ccc(NC(=O)Cc3ccccc3Cl)cc2)no1 | inactive | inactive |  |  |
| C=C(CCC1=C(C)[C@H]2[C@H](CC3[C@@H]4CC=C5C[C@@H](O)C[C@@H](O)[C@]5(C)C4[C@H](O)C[C@@]32C)O1)CO[C@@H]1O[C@H](CO)[C@@H](O)[C@H](O)[C@H]1O (stereo partly specified) | inactive | inactive |  |  |
| COc1cccc(-n2cnc3cc(C(=O)N4CCCCC4)ccc32)c1 | inactive | inactive |  |  |
| CCCn1c(C)nc2c(NCCCN(C)C)nc(C)nc21 | inactive | inactive |  |  |

| Compound | Potency [1] | Potency [2] | activity change, negative = inhibition [1] | activity change, negative = inhibition [2] |
| --- | --- | --- | --- | --- |
| N#Cc1nc(Nc2cc(Cl)cc(Cl)c2)nc(NC2CCCC2)n1 | inactive | inactive |  |  |
| CCN1CCCC1Cn1c(-c2ccccc2)nc2c(NC3CCCCC3)nc(C)nc21 (stereo unspecified) | inactive | inactive |  |  |
| COc1ccccc1C1=Nn2c(COc3ccccc3)nnc2SC1 | inactive | inactive |  |  |
| Cc1ccc(OCCn2c(CCNC(=O)Cc3cc(F)ccc3F)nc3ccccc32)cc1 | inactive | inactive |  |  |
| Cc1ccc(OCCn2c3c(c4ccccc42)CCN(C(=O)C2CCCCC2)C3)cc1 | inactive | inactive |  |  |
| Cc1cc2c(s1)c1cnn(Cc3c(F)ccc(F)c3Cl)c(=O)c1n2C | inactive | inactive |  |  |
| Cc1ccc(-c2ccc(CNc3nc(-c4ccccc4C(C)C)nc4ccccc34)cc2)cn1 | inactive | inactive |  |  |
| CCOC(=O)c1csc(NC(=O)c2ccncc2NS(=O)(=O)c2ccc(C)cc2)n1 | inactive | inactive |  |  |
| NC(=O)C1CCN(c2nc(-c3cccc(F)c3)cs2)CC1 | inactive | inactive |  |  |
| CCOC(=O)C1CCN(C(=O)C(C)(C)NC(=O)Nc2cccc(C(=O)OC)c2)CC1 | inactive | inactive |  |  |
| Cc1cc2c(s1)c1cnn(Cc3ccc(S(C)(=O)=O)cc3)c(=O)c1n2C | inactive | inactive |  |  |
| COc1ccnc(NC(=S)N2CCN(c3cccc(C(F)(F)F)n3)CC2)c1 | inactive | inactive |  |  |
| OCc1ccnc(NC(=S)N2CCN(c3cccc(C(F)(F)F)c3)CC2)c1 | inactive | inactive |  |  |
| CC(=O)Nc1sc2c(c1-c1ccc3c(c1)OCCO3)CCNC2 | inactive | inactive |  |  |
| O=[S+]([O-])(Nc1ccc(C2CCNCC2)cc1)c1ccc(NCc2ccc(Br)cc2O)cc1 | inactive | inactive |  |  |
| CCCCNc1nc(C)nc2c1nc(-c1ccccc1)n2C(C)CCCN(CC)CC (stereo unspecified) | inactive | inactive |  |  |
| COc1ccc(S(=O)(=O)Nc2cnccc2C(=O)Nc2nc(-c3ccccc3)cs2)cc1 | inactive | inactive |  |  |
| CNc1nnc(-c2cccc3ccccc23)o1 | inactive | inactive |  |  |
| O=C(NCc1nnc(-c2cc3ccccc3[nH]2)o1)c1ccccc1 | inactive | inactive |  |  |
| O=C(NCCc1nc2ccccc2n1CCOc1ccc(F)cc1)C1CCCCC1 | inactive | inactive |  |  |
| O=C(CCCc1ccccc1)NC(c1ccco1)c1cc(Cl)c2cccnc2c1O (stereo unspecified) | inactive | inactive |  |  |
| Cc1occc1CNc1ncnc2ccc(-c3ccc4c(c3)OCO4)cc12 | inactive | inactive |  |  |
| Cn1c2ccsc2c2cnn(Cc3ccccc3F)c(=O)c21 | inactive | inactive |  |  |
| Cc1nnc(-c2cnn(C)c2N)n1CCCc1cccnc1 | inactive | inactive |  |  |
| Cc1nc(Nc2ccccc2)c2nc(-c3ccccc3)n(CCN3CCOCC3)c2n1 | inactive | inactive |  |  |
| Clc1ccc(CN(CCCNc2ncnc(NCCCc3cnc[nH]3)n2)c2ccc(Br)cn2)cc1Cl | inactive | inactive |  |  |

| Compound | Potency [1] | Potency [2] | activity change, negative = inhibition [1] | activity change, negative = inhibition [2] |
| --- | --- | --- | --- | --- |
| N#Cc1ccccc1-c1csc(N2CCC(C(N)=O)CC2)n1 | inactive | inactive |  |  |
| COc1cc(O)c(C(CC(=O)N2CCCC(c3nc4ccccc4o3)C2)c2ccc3c(c2)OCO3)c(OC)c1 (stereo unspecified) | inactive | inactive |  |  |
| CCOC(=O)C1CCN(C(=O)C(C)(C)NC(=O)Nc2ccc(F)c(F)c2)CC1 | inactive | inactive |  |  |
| O=C(Cc1nc2ccc(Cl)cc2[nH]1)Nc1ccc(S(=O)(=O)Nc2nccs2)cc1 | inactive | inactive |  |  |
| COc1cc2nc(Nc3ccccc3)nc(NC3CC3)c2cc1OC | inactive | inactive |  |  |
| Cc1nc(-c2ccc([S+](=O)([O-])N3CCN([S+](=O)([O-])c4c(F)cccc4F)CC3)s2)cs1 | inactive | inactive |  |  |
| CC1(C)CC[C@]23CO[C@@]4(CCC5[C@@]6(C)CC[C@H](O[C@@H]7OC[C@H](O[C@@H]8O[C@H](CO)[C@@H](O)[C@H](O)[C@H]8O)[C@H](O)[C@H]7O[C@@H]7O[C@H](CO)[C@@H](O[C@@H]8O[C@H](CO)[C@@H](O)[C@H](O)[C@H]8O)[C@H](O)[C@H]7O)[C@@](C)(CO)C6CC[C@@]5(C)[C@]4(C)C[C@H]2OC2OCC(O)C(O)C2O)C3C1 (stereo partly specified) |  |  | -1.32% [at 11.2 µM] | 1.39% [at 11.2 µM] |
| CC(=O)c1cc2c(s1)c1cnn(Cc3ccccc3F)c(=O)c1n2C | inactive | inactive |  |  |
| O=[S+]([O-])(/C=C/c1nc(Nc2cc(F)cc(F)c2)c2ncn(CC(F)F)c2n1)c1ccccc1 | inactive | inactive |  |  |
| Cn1nnnc1Sc1ncnc2scc(-c3ccc(F)cc3)c12 | inactive | inactive |  |  |
| O=C(OCC#CCSc1nnc(-c2cccc3ccccc23)o1)c1cccc(C(F)(F)F)c1 | inactive | inactive |  |  |
| COc1ccc(-c2nnc3n2N=C(c2ccccc2OC)CS3)cc1 | inactive | inactive |  |  |
| FC(F)(F)c1ccccc1-c1nc(NCc2ccc(-c3ccncc3)cc2)c2ccccc2n1 | inactive | inactive |  |  |
| CC(C)c1cc2c(s1)c1cnn(Cc3ccccc3F)c(=O)c1n2C | inactive | inactive |  |  |
| N#CN1CCC(NC(=O)c2cccc(F)c2)CC1 | inactive | inactive |  |  |
| CCCn1c(C)nc2c(N3CCC(N4CCN(C)CC4)CC3)nc(C)nc21 | inactive | inactive |  |  |
| O=[S+]([O-])(Nc1ccc(N2CCNCC2)cc1)c1ccc(NCc2ccc(Cl)cc2O)cc1 | inactive | inactive |  |  |
| COc1cccc(C2c3c(ncn(-c4ccccc4Cl)c3=N)Oc3ccc4ccccc4c32)c1 (stereo unspecified) | inactive | inactive |  |  |
| CC(=O)c1ccc(N2CCN(S(=O)(=O)c3ccc4c(c3)oc(=O)n4C)CC2)cc1 | inactive | inactive |  |  |
| CSc1ccccc1-c1ncc(C)c(NCc2ccc(-c3cccnc3)cc2)n1 | inactive | inactive |  |  |
| C[S+](=O)([O-])c1ccc(C(=O)OCC(=O)N2CCNC(=O)C2)cc1[N+](=O)[O-] | inactive | inactive |  |  |
| Cc1nc(NC2CCCCC2)c2nc(-c3ccccc3)n(CCN(C)C)c2n1 | inactive | inactive |  |  |
| Cc1ccc(OCCn2c(CCNC(=O)c3cccc4cc[nH]c34)nc3ccccc32)cc1 | inactive | inactive |  |  |
| CC(C)c1ccccc1-c1ncc(N(C)C)c(NCc2ccc(-c3cccnc3)cc2)n1 | inactive | inactive |  |  |
| C=C(C)C(=O)O[C@H]1CC2=CC(C/C(C)=C\[C@H]3OC(=O)C(=C)[C@H]13)OC2=O (stereo partly specified) | inactive | inactive |  |  |
| COc1cccc(-c2csc(NC(=O)c3ccncc3NS(=O)(=O)c3ccc(C)cc3)n2)c1 | inactive | inactive |  |  |
